Consider 8 molecules from PubChem BioAssay (NCI).

Each structure is given as a SMILES string. This is part of a sample that, as a whole, favours compounds with a hit. Of some 83,000 tested, about 20% had one in any assay.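 Cell lines were cultured in 96-well plates, exposed to a single compound concentration, and assessed for percent growth 48 hours later.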 A number with no mark means an inactive call. Activity calls are given as the source filed them. Rule for the calls: active = growth percent below 10; inactive = the rest.

Some test systems named below: HCT-15 colon; HT29 colon; SNB-75 CNS; SNB-19 CNS; U251 CNS; PC-3 prostate; SK-MEL-5 melanoma; UACC-62 melanoma; LOX IMVI melanoma; SK-MEL-28 melanoma; SK-MEL-2 melanoma; EKVX NSCLC; SN12C renal; UO-31 renal; TK-10 renal; ACHN renal; CAKI-1 renal; A498 renal; CCRF-CEM leukemia; MOLT-4 leukemia.
Holding throughout (assay): NCI-60 one-dose screen, 48 h (100 = growth as untreated, 0 = no growth, -100 = all killed)
Holding throughout (conditions): 10 µM unless noted

For `COc1cc(NCC(O)CN(CC(C)C)CC(C)C)c2nc(C)ccc2c1` (stereo not drawn), the growth in the assay on HCT-15 colon was 84.8%; in the assay on HT29 colon it was 80.2%; with SNB-75 CNS it was 97.9%; with SNB-19 CNS, 96%; in the assay on U251 CNS it was 91.3%; with PC-3 prostate it was 75.3%. The growth is 93.5% in the assay with SK-MEL-5 melanoma; 88.9% in the assay on UACC-62 melanoma; 90.1% in the assay on LOX IMVI melanoma; 100% with SK-MEL-28 melanoma; 99% in the assay with SK-MEL-2 melanoma; 79.8% in the assay with EKVX NSCLC. Also, the growth in the assay with SN12C renal is 92.3%; in the assay on UO-31 renal it was 66.9%; with TK-10 renal, 105%; in the assay on ACHN renal it was 89.4%; in the assay on CAKI-1 renal, 74.1%; in the assay with A498 renal, 86.2%. In addition, the growth in the assay on CCRF-CEM leukemia is 115%; with MOLT-4 leukemia, 78%.

Take `COc1ccc(-c2nc(N/N=C/c3cccc(O)c3)nc(N3CCOCC3)c2C#N)cc1`: the growth with HCT-15 colon was 46.9%; in the assay on HT29 colon, 72.6%; with SNB-75 CNS, 23.6%; in the assay with SNB-19 CNS, 85.9%; with U251 CNS it was 58.9%; in the assay on PC-3 prostate it was 56.5%. The growth in the assay on SK-MEL-5 melanoma is 80.1%; in the assay on UACC-62 melanoma it was 90.1%; in the assay with LOX IMVI melanoma it was 79.6%; in the assay on SK-MEL-28 melanoma it was 33.9%; in the assay with SK-MEL-2 melanoma, 85.6%; with EKVX NSCLC it was 88.7%. Further, the growth in the assay on SN12C renal was 78.3%; in the assay with UO-31 renal it was 34.4%; in the assay on TK-10 renal, 88.4%; in the assay with ACHN renal it was 57.8%; in the assay on CAKI-1 renal, 77%; in the assay on A498 renal it was 85.7%. Moreover, the results for the growth with CCRF-CEM leukemia and in the assay with MOLT-4 leukemia were 26.3% and 39.8%, respectively.

On to `COc1cc(/C=C/C(=O)c2c(C)oc3nc[nH]c(=O)c23)ccc1O`, for which the growth in the assay with HCT-15 colon is 98.1%; in the assay on HT29 colon, 108%; in the assay with SNB-75 CNS, 84.4%; with SNB-19 CNS, 97.3%; in the assay on U251 CNS, 103%; in the assay with PC-3 prostate, 103%. Moreover, the growth in the assay with SK-MEL-5 melanoma is 101%; in the assay with UACC-62 melanoma it was 96.5%; with LOX IMVI melanoma, 97.7%; with SK-MEL-28 melanoma, 101%; in the assay with SK-MEL-2 melanoma, 109%; with EKVX NSCLC, 97.9%. Further, the growth is 97.2% in the assay on SN12C renal; 84.3% in the assay with UO-31 renal; 135% in the assay with TK-10 renal; 101% with ACHN renal; 87.1% in the assay with CAKI-1 renal; 94.8% in the assay with A498 renal. Further, the growth in the assay with MOLT-4 leukemia was 104%.

Turning to `CS(=O)(=O)Nc1cc(-c2ccc3ncnc(Nc4ccc5[nH]ncc5c4)c3c2)cnc1Cl`, the growth is 79.4% in the assay with HCT-15 colon; 80.9% in the assay with HT29 colon; 15.5% in the assay on SNB-75 CNS; 68.7% in the assay with SNB-19 CNS; 64.9% in the assay with U251 CNS; 76.8% with PC-3 prostate. In addition, the growth was 81% with SK-MEL-5 melanoma; 58.9% in the assay on UACC-62 melanoma; 66.2% with LOX IMVI melanoma; 50.8% in the assay on SK-MEL-28 melanoma; 63.1% in the assay on SK-MEL-2 melanoma; 62.3% with EKVX NSCLC. The growth was 67.8% with SN12C renal; 64.1% with UO-31 renal; 65.6% in the assay on TK-10 renal; 83.8% with ACHN renal; 51.9% in the assay with CAKI-1 renal; 24.5% in the assay on A498 renal. The growth with MOLT-4 leukemia was 75.3%.

Take `O=C(Nc1ccc(F)cc1)c1c(NC(=O)C(F)(F)F)sc2c1CCCCC2`: the growth in the assay with HCT-15 colon is 11.5%; with HT29 colon it was 5.86% (active); in the assay with SNB-75 CNS it was -23% (active); with SNB-19 CNS, 13.3%; in the assay with U251 CNS it was 6.02% (active); in the assay on PC-3 prostate, 3.29% (active). The growth in the assay with SK-MEL-5 melanoma was -55.6% (active); in the assay on UACC-62 melanoma, 3.56% (active); with LOX IMVI melanoma, 15%; with SK-MEL-28 melanoma it was 12.2%; with SK-MEL-2 melanoma, -26.8% (active); in the assay on EKVX NSCLC, -2.06% (active). Besides, the growth in the assay with SN12C renal is 2.15% (active); with UO-31 renal, -0.296% (active); in the assay on TK-10 renal, 15.5%; with ACHN renal it was 1.59% (active); in the assay on CAKI-1 renal, -19.1% (active); in the assay on A498 renal, -57% (active). Also, the growth in the assay on MOLT-4 leukemia is 3.21% (active).

Consider `CC(C)[N+](C)(CCOC(COc1ccccc1)COc1ccccc1)C(C)C`, for which the growth in the assay with HCT-15 colon was 100%; with HT29 colon, 73.4%; in the assay with SNB-75 CNS it was 70.9%; with SNB-19 CNS it was 86.2%; in the assay with U251 CNS, 83.8%; with PC-3 prostate, 73.2%. Further, the growth was 86.8% in the assay on SK-MEL-5 melanoma; 78.6% in the assay with UACC-62 melanoma; 95.5% with LOX IMVI melanoma; 96.6% with SK-MEL-28 melanoma; 87.1% in the assay with SK-MEL-2 melanoma; 79.1% in the assay with EKVX NSCLC. Further, the growth in the assay with SN12C renal was 64.8%; in the assay with UO-31 renal, 88.8%; in the assay on TK-10 renal, 94.1%; with ACHN renal, 105%; in the assay on CAKI-1 renal it was 105%; with A498 renal it was 60%. Further, the growth with CCRF-CEM leukemia is 87.7%; in the assay on MOLT-4 leukemia, 98.2%.

Turning to `COc1ccc(C(=O)c2cc(C)c(OC)c(C)c2)c(OC)c1O`, the growth is 8.64% (active) with HCT-15 colon; 26.6% with HT29 colon; 57.8% in the assay on SNB-75 CNS; 22.2% in the assay with SNB-19 CNS; 14.5% in the assay with U251 CNS; 19.5% in the assay on PC-3 prostate. The growth is -34.5% (active) with SK-MEL-5 melanoma; 30.3% in the assay with UACC-62 melanoma; 21.5% in the assay on LOX IMVI melanoma; 48.8% in the assay on SK-MEL-28 melanoma; 26.8% with SK-MEL-2 melanoma; 59.2% in the assay with EKVX NSCLC. For the same molecule, the growth in the assay with SN12C renal is 28.8%; in the assay with UO-31 renal, 36.6%; with TK-10 renal it was 58.5%; in the assay on ACHN renal, 22.5%; in the assay with CAKI-1 renal it was 39.5%; in the assay with CCRF-CEM leukemia, 16.3%.

`Nc1c(C(=O)Nc2cccc3ccncc23)sc2nc3c(cc12)C(=O)CCC3`: the growth in the assay with HCT-15 colon is 35.1%; in the assay with HT29 colon, 18.2%; in the assay on SNB-75 CNS it was 9.48% (active); in the assay on SNB-19 CNS it was 32.9%; in the assay with U251 CNS, 48.3%; in the assay on PC-3 prostate, 52.9%. For the same molecule, the growth is 3.47% (active) with SK-MEL-5 melanoma; 28.9% in the assay on UACC-62 melanoma; 46.2% with LOX IMVI melanoma; 55.8% in the assay on SK-MEL-28 melanoma; 25.1% in the assay with SK-MEL-2 melanoma; 62.1% in the assay with EKVX NSCLC. For the same molecule, the growth in the assay with SN12C renal is 54.5%; in the assay on UO-31 renal it was 57.7%; with TK-10 renal it was 68.2%; with ACHN renal it was 51.2%; in the assay with CAKI-1 renal, 37.7%; with CCRF-CEM leukemia, 21.5%.
